Screens as filed in PubChem BioAssay.
The sample as a whole holds a higher share of hits than the screen did.
IDE exosite FP – insulin-degrading enzyme (human) exo-site inhibition; hit rate 6.3% among 17,000; purified IDE, FL-6b probe fluorescence polarization; hits give low values; z-score at 20 µM; P14735; AID 1259349;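 active means z-score of -3 or lower, meaning strong loss of probe binding signal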;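 further: His-tagged human IDE residues 42-1019 made in E. coli with 30 nM FL-6b probe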
* hit, by the source's call.

SMILES | IDE exosite FP
CCS(=O)(=O)Nc1ccc2c(c1)C(=O)N(C)[C@H]1CC[C@H](CC(=O)N[C@H]3CCN(Cc4ccccc4)C3)O[C@@H]1CO2 | -0.44
Cc1noc(C)c1NC(=O)N(C)C[C@@H]1Oc2cc(C#CCN(C)C)ccc2S(=O)(=O)N([C@@H](C)CO)C[C@H]1C | 0.39
COc1ccc(-c2ccc([C@@H]3[C@@H](CO)N4C(=O)CN(C(=O)c5ccc6c(c5)OCO6)C[C@H]34)cc2)cc1 | 0.31
COCC#Cc1ccc([C@H]2[C@@H](CO)N3CCCCN(S(=O)(=O)c4ccccc4C)C[C@@H]23)cc1 | 4.1
CCC(=O)N1CCCCN2[C@H](CO)[C@@H](c3ccc(C#CCOC)cc3)[C@H]2C1 | 2.8
Cc1ccc(-c2ccc([C@@H]3[C@@H](CO)N4C(=O)CN(C(=O)Cc5ccccn5)C[C@@H]34)cc2)cc1 | -2.6
COCC#Cc1ccc([C@H]2[C@H](CO)N3CCCCN(C(=O)COC)C[C@@H]23)cc1 | 3.5
Cn1cnc(S(=O)(=O)N2CCCCN3[C@H](C2)[C@@H](c2ccc(C#CC4CCCC4)cc2)[C@@H]3CO)c1 | 1.2
COCC(=O)N1CC(=O)N2[C@H](CO)[C@H](c3ccc(C#CC4CCCC4)cc3)[C@@H]2C1 | 1.4
Cc1ccc(-c2ccc([C@@H]3[C@H](CO)N4CCCCN(Cc5cncnc5)C[C@@H]34)cc2)cc1 | 0.21
Cc1ccccc1-c1ccc([C@@H]2[C@@H](CO)N3CCCCN(C(=O)Nc4cccc(F)c4)C[C@@H]23)cc1 | -1.5
O=S(=O)(Cc1ccccc1)N1CCCCN2[C@@H](CO)[C@H](c3ccc(C#Cc4ccccc4)cc3)[C@@H]2C1 | 2.5
Cc1noc(C)c1NC(=O)Nc1ccc2c(c1)C(=O)N([C@@H](C)CO)C[C@@H](C)[C@@H](CN(C)Cc1ccc3c(c1)OCO3)OCCCC[C@@H](C)O2 | 0.85
O=C(c1cccnc1)N1CC(=O)N2[C@@H](CO)[C@H](c3ccc(-c4cccnc4)cc3)[C@@H]2C1 | -0.79
Cc1ccccc1S(=O)(=O)N1C[C@H](O)COC[C@@H]2O[C@@H](CC(=O)N3CCCCC3)CC[C@H]21 | -0.13
Cc1ccccc1-c1ccc([C@H]2[C@@H](CO)N3C(=O)CN(C(=O)c4ccc(F)cc4)C[C@@H]23)cc1 | -0.95
N#C[C@@H]1[C@@H](c2ccccc2)[C@@H](CO)N1C(=O)c1ccc2c(c1)OCO2 | 0.28
COc1ccccc1C#Cc1ccc([C@@H]2[C@@H](CO)N3CCCCN(CCC(F)(F)F)C[C@@H]23)cc1 | -5.6*
Cc1ccccc1-c1ccc([C@@H]2[C@H](CO)N3CCCCN(C(=O)Nc4cccc(F)c4)C[C@@H]23)cc1 | 0.19
N#C[C@H]1[C@H](c2ccc(-c3ccccc3F)cc2)[C@H](CO)N1C(=O)C1CCC1 | -3.1*
CN(C)C(=O)c1cccc(-c2ccc([C@@H]3[C@H]4CN(C(=O)CC5CC5)CC(=O)N4[C@H]3CO)cc2)c1 | 3.2
CCS(=O)(=O)N1CCCCN2[C@H](CO)[C@H](c3ccc(-c4cccc(C#N)c4)cc3)[C@H]2C1 | 1.1
C[C@@H]1CCCCO[C@H](CN(C)C(=O)c2ccncc2)[C@@H](C)CN([C@@H](C)CO)C(=O)c2cc(NC(=O)CCC(F)(F)F)ccc2O1 | 0.32
O=C(C1CCOCC1)N1CC(=O)N2[C@H](C1)[C@@H](c1ccc(-c3ccccc3F)cc1)[C@@H]2CO | -9*
COc1cccc(-c2ccc([C@H]3[C@@H](CO)N4CCCCN(CC5CC5)C[C@@H]34)cc2)c1 | -0.18
SMILES | IDE exosite FP
CO[C@H]1CN(C)C(=O)c2cc(NC(=O)Cc3ccccc3)ccc2OC[C@H](C)N(C(=O)c2ccccc2F)C[C@H]1C | 1.5
OC[C@H]1[C@@H](c2ccc(-c3ccccc3)cc2)[C@H]2CN(CCC(F)(F)F)CCCCN21 | 1.8
COc1ccccc1C(=O)N1C[C@H]2[C@@H](c3ccccc31)[C@H](CO)N2C(=O)Cc1ccccc1 | 3.9
COc1ccc2c3c([nH]c2c1)[C@H](CO)N(Cc1ccncc1)CC31CN(C(=O)CN(C)C)C1 | -0.94
COc1cccc(-c2ccc([C@H]3[C@@H](CO)N4C(=O)CN(C(=O)CN5CCOCC5)C[C@@H]34)cc2)c1 | -3.5*
CC(C)NC(=O)N1CCCCN2[C@@H](CO)[C@@H](c3ccc(C#Cc4ccccc4F)cc3)[C@@H]2C1 | -3.1*
Cc1ccccc1-c1ccc(C2[C@@H]3CN(S(=O)(=O)c4cn(C)cn4)C[C@H]2N3)cc1 (stereo not given in full) | -5.3*
CC(C)[C@H]1COCc2cn(nn2)CCCCC(=O)N1 | -0.75
O=S(=O)(c1cccs1)N1CCCCN2[C@H](C1)[C@H](c1ccc(C3=CCCC3)cc1)[C@@H]2CO | 0.98
C[C@@H]1CCCCO[C@H](CN(C)S(=O)(=O)c2cn(C)cn2)[C@H](C)CN([C@@H](C)CO)C(=O)c2cc(NC(=O)Nc3cccc4ccccc34)ccc2O1 | -1.7
COc1ccc2c3c([nH]c2c1)[C@@H](CO)N(C(=O)Nc1ccc(F)cc1)CC31CCN(C(=O)Cc2ccncc2)CC1 | -0.84
COc1ccccc1C#Cc1ccc([C@H]2[C@H](CO)N3CCCCN(S(C)(=O)=O)C[C@@H]23)cc1 | -8.1*
COc1ccccc1-c1ccc([C@@H]2[C@@H](CO)N3CCCCN(C(=O)c4cccnc4)C[C@@H]23)cc1 | -1.8
OC[C@H]1[C@H](c2ccc(C#Cc3ccccc3F)cc2)[C@H]2CN(CC3CCOCC3)CCCCN21 | -0.28
COCC(=O)NC[C@H]1N[C@H](CO)[C@@H]1c1ccc(-c2ccccc2F)cc1 | -3.1*
O=C(C1CCCCC1)N1CC(=O)N2[C@H](C1)[C@H](c1ccc(C#Cc3cccc(F)c3)cc1)[C@@H]2CO | 2.1
CCCC#Cc1ccc([C@@H]2[C@@H](CO)N3C(=O)CN(C(=O)Nc4cc(F)ccc4F)C[C@H]23)cc1 | 4.1
CCCNC(=O)N1CC(=O)N2[C@@H](CO)[C@H](c3ccc(-c4cccc(C)c4)cc3)[C@@H]2C1 | -16*
OC[C@H]1[C@@H](c2ccc(-c3ccccc3F)cc2)[C@@H]2CN(Cc3cncnc3)CCCCN12 | -2.7
C[C@@H]1CCCCO[C@@H](CN(C)CC2CC2)[C@H](C)CN([C@H](C)CO)C(=O)c2cc(NC(=O)c3ccccc3)ccc2O1 | -0.86
OC[C@@H]1[C@@H](c2ccc(-c3ccccc3F)cc2)[C@H]2CN(Cc3cncnc3)CCCCN12 | 0.86
CN1CCN(C(=O)C[C@@H]2CC[C@H]3[C@@H](COC[C@@H](O)CN3C(=O)Nc3ccc4c(c3)OCO4)O2)CC1 | -0.22
COc1cccc(NC(=O)N2C[C@@H](O)COC[C@@H]3O[C@H](CC(=O)N(C)C)CC[C@H]32)c1 | -0.46
COc1ccc(-c2ccc([C@H]3[C@H](C#N)N(C(=O)NC4CCCCC4)[C@H]3CO)cc2)cc1 | 4.5
COc1cccc(C#Cc2ccc([C@@H]3[C@@H](C#N)N(C(=O)C4CCC4)[C@H]3CO)cc2)c1 | 1.5
SMILES | IDE exosite FP
CN1C(=O)c2cc(NC(=O)Cc3cccs3)ccc2OC[C@H]2O[C@H](CC(=O)NCCCN3CCOCC3)CC[C@@H]21 | -0.35
CCCC(=O)N1CC2(C1)CN(CC1CC1)[C@@H](CO)c1[nH]c3cc(OC)ccc3c12 | -1.3
O=C(NC[C@@H]1N[C@@H](CO)[C@H]1c1ccccc1)c1ccccc1F | 1.1
CC(C)NC(=O)N1[C@H](CO)[C@@H](c2ccccc2)[C@H]1CN(C)C(=O)c1ccncc1 | 4.4
CO[C@H]1CC[C@H]2CCN(C)C(=O)CCCN(C)C(=O)c3cc(C#N)ccc3OC[C@@H]1O2 | 0.19
O=C(Nc1ccccc1)N1CCCCN2[C@H](CO)[C@@H](c3ccc(C#Cc4ccccn4)cc3)[C@@H]2C1 | -0.6
Cc1noc(C)c1S(=O)(=O)N(C)C[C@@H]1OCc2ccccc2-c2c(n(C)c3ccccc23)C(=O)N([C@@H](C)CO)C[C@@H]1C | -1.1
